This note sets out measurements from PubChem BioAssay (Tox21).

Structures are written as SMILES. “And” between values parts separate entries of the source, which are not always exact repeats. Equal values may be shown once. Results filed as inconclusive are left out. More than one record can exist for a structure, and the calls need not agree. The source made the active and inactive calls. Unless noted, calls come from the whole dose curve; as a rule, active = well fitted curve in the direction sought with a large enough effect in the repeat runs; inconclusive = weak or mixed curves; inactive = no such curve, though single readings can be large; an effect the other way counts as inactive or inconclusive.

Test [1] in a line: qHTS assay to identify small molecule antagonists of the constitutive androstane receptor (CAR) signaling pathway - cell viability counter screen (AID 1224837). Note: nearly all actives have a fitted effect of over 45% in size. The method in brief:
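HepG2 cells stably carrying hCAR and CYP2B6-2.2kb reporter, stimulated with 50 nM CITCO and compounds at 15 concentrations for 23 h at 37 C. Viability measured by CellTiter-Fluor fluorescence.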

A short description of test [2]: qHTS assay to identify small molecule antagonists of the estrogen related receptor signaling pathway with the pleiotropic PPARgamma coactivator (PGC) from Tox21 10K library - cell viability counter screen (AID 1224840; active = well fitted cell-killing curve with a large enough effect in the repeat runs, not every such curve was filed as active; note: nearly all actives have a fitted effect of over 40% in size; note: potency is the fitted concentration of half-maximal effect). The method, boiled down:
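PGC/ERR cells (2,000/well) plated 6 h, then compound-treated for 17.5 h at 37 C. Viability measured by CellTiter-Fluor fluorescence after 30 min at 37 C, multiplexed with the pathway assay.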

Test [3] deals with Thyrotropin receptor (Homo sapiens) (UniProt P16473). Nature of the test: qHTS assay to identify small molecule agonists of the thyroid stimulating hormone receptor (TSHR) signaling pathway (AID 1224843; calls by dose curve; note: nearly all actives have a fitted effect of over 45% in size; note: potency is the fitted concentration of half-maximal effect). The method, boiled down:
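HEK293 cells stably bearing the thyrotropin receptor were plated at 800 cells/well and challenged with compound (30 min, RT). Accumulated cAMP was quantified via cAMP-d2 competing for cryptate-tagged antibody.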
For orientation: In qHTS, concentration-response curves come from the screen itself.

Test [4] is described as follows: qHTS assay to identify small molecule agonists of the hypoxia (HIF-1) signaling pathway - cell viability counter screen (AID 1224844; calls by dose curve; note: nearly all actives have a fitted effect of over 50% in size; note: potency is the fitted concentration of half-maximal effect). The method, boiled down:
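HRE-bla ME-180 cells, 2,000/well in 0.5% dialyzed FBS medium, treated 17 h at 37C with compounds. Viability read in the same wells as the bla reporter, by CellTiter-Glo luminescence after 30 min at room temperature.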

A short description of test [5]: qHTS assay to identify small molecule agonists of H2AX (AID 1224845; active = well fitted activation curve with a large enough effect in the signal ratio in the repeat runs, not every such curve was filed as active; the % refers to the signal ratio; note: potency is the fitted concentration of half-maximal effect). The method, boiled down:
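Phospho-H2AX Ser139 measured by HTRF (ex 320 nm; em 665 and 620 nm) after 24 hr antibody incubation. Compounds, 15 concentrations, 0.76% DMSO, were applied to CHO-K1 cells for 3hr at 37C before lysis.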

Test [6] can be described thus: qHTS assay to identify small molecule agonists of H2AX - cell viability counter screen (AID 1224847; calls by dose curve; note: nearly all actives have a fitted effect of over 30% in size; note: potency is the fitted concentration of half-maximal effect). The method, boiled down: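 CHO-K1 wt, 1000 cells/well, o/n 37C; cpds 15 conc, 3 h 37C, 0.76% DMSO; CellTiter-Glo, 30 min RT, luminescence.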
Test [7] in a line: A CellTox Green Cytotoxicity Assay to monitor cytotoxicity in HEK293 cells - 0 hour (AID 1224869). Note: nearly all actives have a fitted effect of over 50% in size. Note: potency is the fitted concentration of half-maximal effect. The method, boiled down:
(§1)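 HEK293 cells, 600/well, were preincubated 5 hours and then exposed to compounds at 37 C for up to 40 hours. A cell-impermeant cyanine dye staining dead-cell DNA was read by fluorescence at 0, 8, 16, 24, 32 and 40 h time points.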

A short description of test [8]: A CellTox Green Cytotoxicity Assay to monitor cytotoxicity in HEK293 cells - 40 hour (AID 1224871). Note: nearly all actives have a fitted effect of over 45% in size. Note: potency is the fitted concentration of half-maximal effect. The method in brief: as §1
In test [9] the target is Nuclear receptor subfamily 1 group I member 3 (Homo sapiens) (UniProt Q14994). Nature of the test: qHTS assay to identify small molecule antagonists of the constitutive androstane receptor (CAR) signaling pathway (AID 1224838). Note: nearly all actives have a fitted effect of over 40% in size. Note: potency is the fitted concentration of half-maximal effect. The method in brief:
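HepG2 cells stably carrying hCAR and a CYP2B6-2.2kb luciferase reporter, seeded 4 hrs before compound (15 concentrations). Stimulated with 50 nM CITCO for 24 hr at 37 C. ONE-Glo luminescence read after 30 min at room temperature.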

A short description of test [10]: qHTS RealTime-Glo MT Cell Viability Assay in HepG2 cells - 24 hour (AID 1224867). Note: nearly all actives have a fitted effect of over 50% in size. Note: potency is the fitted concentration of half-maximal effect. The method in brief: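 Real-time, nonlytic viability: 600 HepG2 cells/well mixed with NanoLuc enzyme plus prosubstrate; 5 h settle, compound (DMSO) added by pintool; luminescence monitored over 40 h at 37 C.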
A short description of test [11]: qHTS RealTime-Glo MT Cell Viability Assay in HEK293 cells - 32 hour (AID 1224868). Note: nearly all actives have a fitted effect of over 50% in size. Note: potency is the fitted concentration of half-maximal effect. The method in brief: (§2)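 Cells + reagent dispensed (600 cells/well, HEK293) → 5 h at 37 C/5% CO2 → 23 nL compound in DMSO pinned → 40 h at 37 C → luminescence read at 0, 8, 16, 24, 32, 40 h.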
Test [12] in a line: qHTS RealTime-Glo MT Cell Viability Assay in HepG2 cells - 40 hour (AID 1224870). Note: nearly all actives have a fitted effect of over 50% in size. The method in brief: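 Real-time viability: cells seeded at 600 per well together with NanoLuc and cell-permeant prosubstrate, compounds added after 5 h incubation. Luminescence tracked at 0, 8, 16, 24, 32 and 40 h of exposure.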
A short description of test [13]: qHTS RealTime-Glo MT Cell Viability Assay in HEK293 cells - 16 hour (AID 1224872). Note: nearly all actives have a fitted effect of over 50% in size. Note: potency is the fitted concentration of half-maximal effect. The method in brief: as §2
Test [14] deals with Nuclear receptor subfamily 1 group I member 3 (Homo sapiens) (UniProt Q14994). Nature of the test: qHTS assay to identify small molecule agonists of the constitutive androstane receptor (CAR) signaling pathway (AID 1224839). Note: nearly all actives have a fitted effect of over 15% in size. Note: potency is the fitted concentration of half-maximal effect. The method in brief: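 Luminescence read-out (ONE-Glo, 30 min, room temperature) from double-stable HepG2-CYP2B6-hCAR cells exposed 24 h to 15-point compound series in presence of 0.75 uM PK11195 final.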
Nuclear receptor subfamily 1 group I member 3 (Homo sapiens), sequence (Q14994 whole entry, looked up): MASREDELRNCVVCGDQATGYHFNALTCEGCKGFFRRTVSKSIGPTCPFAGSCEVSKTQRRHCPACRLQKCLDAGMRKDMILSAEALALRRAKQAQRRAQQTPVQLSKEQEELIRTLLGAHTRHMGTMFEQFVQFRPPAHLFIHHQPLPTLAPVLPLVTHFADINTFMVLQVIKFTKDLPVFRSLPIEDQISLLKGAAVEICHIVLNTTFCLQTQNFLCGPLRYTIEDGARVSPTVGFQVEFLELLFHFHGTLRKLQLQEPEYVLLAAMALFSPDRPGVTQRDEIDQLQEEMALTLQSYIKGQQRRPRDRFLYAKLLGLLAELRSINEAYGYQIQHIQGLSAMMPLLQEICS

A short description of test [15]: qHTS assay to identify small molecule agonists of the hypoxia (HIF-1) signaling pathway (AID 1224846; active = well fitted activation curve with a large enough effect in the signal ratio in the repeat runs, not every such curve was filed as active; the % refers to the signal ratio). The method, boiled down: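 HRE-bla ME-180 beta-lactamase reporter cells in medium with 0.5% dialyzed FBS, pre-incubated 5 h then exposed to compounds 17 h at 37C, 5% CO2; reporter induction read with CCF4-AM FRET substrate.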
Test [16] is described as follows: qHTS assay to identify small molecule antagonists of the estrogen related receptor signaling pathway with the pleiotropic PPARgamma coactivator (PGC) from Tox21 10K library (AID 1224841; call rule not given here; note: potency is the fitted concentration of half-maximal effect). The method, boiled down:
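PGC/ERR cell line, 2,000 cells/well, pre-incubated 6 hours at 37 C, then exposed to compounds for 18 hours at 37 C; luciferase read with One-Glo luminescence after 30 min at room temperature.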

The nature of test [17]: qHTS assay to identify small molecule agonists of the estrogen related receptor signaling pathway with the pleiotropic PPARgamma coactivator (PGC) from Tox21 10K library (AID 1224842). Note: nearly all actives have a fitted effect of over 15% in size. The method, boiled down: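 Luminescence from One-Glo (30 min, room temperature) measured after PGC/ERR cells had 18 h at 37 C with pinned compound (23 nL in DMSO). Cells had been seeded at 2,000 per well and pre-incubated 6 h.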

The nature of test [18]: qHTS assay to identify small molecule agonists of the estrogen related receptor (ERR) signaling pathway from Tox21 library (AID 1224849; calls by dose curve; note: nearly all actives have a fitted effect of over 15% in size). Conditions: ERR reporter cell line, ONE-Glo luciferase, 18 h. The method in brief: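 ERR reporter cells (NTP line) pre-incubated 6 hours at 37 C, then exposed to compounds for 18 hours at 37 C. ONE-Glo luciferase luminescence was read after 30 minutes at room temperature.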

The nature of test [19]: qHTS assay to identify small molecule antagonists of the estrogen related receptor (ERR) signaling pathway from Tox21 library (AID 1224848). Note: nearly all actives have a fitted effect of over 50% in size. Note: potency is the fitted concentration of half-maximal effect. The method, boiled down: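 Reading was by luminescence 30 min after ONE-Glo addition. Before that, ERR cells at 2,000 per well had rested 6 h at 37 C/5% CO2 and then received pin-tooled compounds in DMSO for 18 h at 37 C.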
% is set by controls: 0 for no effect and ±100 for the full control effect.

Thyrotropin receptor (Homo sapiens), sequence (P16473 whole entry, looked up): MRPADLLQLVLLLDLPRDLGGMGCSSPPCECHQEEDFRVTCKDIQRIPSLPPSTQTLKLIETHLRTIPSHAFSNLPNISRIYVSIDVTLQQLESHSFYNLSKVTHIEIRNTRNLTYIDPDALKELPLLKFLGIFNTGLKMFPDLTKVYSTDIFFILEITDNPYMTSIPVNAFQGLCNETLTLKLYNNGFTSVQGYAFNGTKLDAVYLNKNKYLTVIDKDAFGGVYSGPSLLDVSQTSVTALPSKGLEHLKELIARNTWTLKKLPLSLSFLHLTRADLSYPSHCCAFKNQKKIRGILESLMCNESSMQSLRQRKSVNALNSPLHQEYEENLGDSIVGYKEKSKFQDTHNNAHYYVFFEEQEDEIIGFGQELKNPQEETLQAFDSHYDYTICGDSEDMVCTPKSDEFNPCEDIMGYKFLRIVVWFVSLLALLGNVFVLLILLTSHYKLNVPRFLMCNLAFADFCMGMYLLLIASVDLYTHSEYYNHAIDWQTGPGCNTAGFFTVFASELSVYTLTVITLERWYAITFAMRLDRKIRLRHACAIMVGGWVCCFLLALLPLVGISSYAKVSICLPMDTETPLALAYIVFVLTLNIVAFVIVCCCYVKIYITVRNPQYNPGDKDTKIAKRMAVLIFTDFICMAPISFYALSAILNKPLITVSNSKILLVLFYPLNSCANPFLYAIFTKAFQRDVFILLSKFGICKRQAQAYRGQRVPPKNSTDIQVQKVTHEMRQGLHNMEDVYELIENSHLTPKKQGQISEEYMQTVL

Regarding `CC1COc2c(N3CCN(C)CC3)c(F)cc3c(=O)c(C(=O)O)cn1c23` (stereo unspecified), the Potency result in [1], in test [2], in test [3], in [4], in test [5] and in [6] was “inactive” each time. For the same compound, the Potency result in test [7] and in test [8] was “inactive” in each case.
For the compound `NNCCc1ccccc1`, the Potency result in test [1], in test [9], in [2], in [3], in test [4] and in test [5] was “inactive” throughout. The Potency entry in [6], in test [10], in test [11], in test [7], in test [12] and in test [8] was “inactive” in each case. The Potency entry in test [13] is “inactive”.
Regarding `COC(=O)c1cccc(C(=O)OC)c1`, the Potency entry in test [1], in test [9], in [14], in [2], in [4] and in test [5] was “inactive” in each case. The Potency result in [15], in [6], in [10], in test [11], in [12] and in [13] was “inactive” in each case. For the same compound, the Potency result in test [7] is “inactive and 43.6 µM (active)”; in test [8], “inactive and 38.9 µM (active)”.
For the compound `C=C(C)C1CC=C(C)C(OC(C)=O)C1` (stereo unspecified), the Potency result in test [1], in [2], in [16], in [17], in test [3] and in test [4] was “inactive” throughout. The Potency result in test [5], in [15], in test [6], in test [10], in [11] and in [7] was “inactive” each time. The Potency result in test [8] was “inactive”. In addition, in [18] (at 92.4 µM (top of the series)), the activity change, positive = activation is 2.18% (inactive) and 0.969% (inactive).
Consider `O=C1NCC2(CCN(CCc3ccccc3)CC2)O1`, for which the Potency result in [1], in [9], in [14], in test [2], in test [3] and in test [4] was “inactive” throughout. Further, the Potency result in test [5], in test [6], in [10], in test [11], in [7] and in [8] was “inactive” each time. Also, in test [13], the Potency result is “inactive”.
With `CC(=O)CC(C)=O`, the Potency entry in test [1], in test [2], in [16], in test [17], in test [3] and in test [4] was “inactive” each time. In addition, the Potency entry in test [5], in test [15], in [6], in test [10], in test [11] and in test [7] was “inactive” each time. Besides, the Potency entry in test [12], in test [8] and in test [13] was “inactive” each time. In [18] (at 92.4 µM (top of the series)), the activity change, positive = activation was 3.5% (inactive).
Regarding `C=C(C)C(=O)O`, the Potency entry in test [1], in test [2], in test [4], in test [5], in test [15] and in [6] was “inactive” throughout. For the same compound, the Potency result in test [10], in test [11], in test [7], in test [12] and in [8] was “inactive” in each case.
For `Nc1ccc(O)cc1`, the Potency is 35.7 µM (active) and inactive in [2]; 45 µM (active) and inactive in test [16]; 50.9 µM (active) and inactive in test [4]; 22.5 µM (active) and inactive in test [19]; 32.1 µM (active) and inactive in test [11]; 25.5 µM (active) and inactive in [8]. Besides, the Potency entry in [17], in test [3], in test [15], in test [6], in [10] and in [7] was “inactive” each time. In addition, the Potency result in [12] was “inactive”. Further, the activity change, positive = activation in [18] (at 92.4 µM (top of the series)) is -66.4% (inactive).
As to `CC1=CC(=O)c2ccccc2C1=O`, the Potency is 30.6 µM (active) in [9]; 30.6 µM (active) in test [16]; 21.9 µM (active) and inactive in test [4]; 40.1 µM (active) in test [5]; 40.1 µM (active) in test [6]; 43.3 µM (active) in test [19]. For the same compound, the Potency was 43.6 µM (active) in test [10]; 15.5 µM (active) in test [11]; 21.9 µM (active) and 23.9 µM (active) in test [8]; 13.8 µM (active) and 23.9 µM (active) in test [13]. The Potency entry in test [14], in test [2], in test [17] and in test [7] was “inactive” in each case. Further, the activity change, positive = activation in [18] (at 42.5 µM (top of the series)) was -26.5% (inactive); in [18] (at 92.4 µM (top of the series)), -78.8% (inactive).
As to `Cc1scc2c1N(C(=O)CN1CCN(C)CC1)c1ccccc1NC2=O`, the Potency entry in test [1], in test [14], in test [2], in [3], in test [4] and in test [5] was “inactive” throughout. The Potency entry in test [6], in test [10], in test [11], in test [7], in test [12] and in test [8] was “inactive” throughout. Further, the Potency result in test [13] is “inactive”.
As for `O=C(O)c1cn(-c2ccc(F)cc2)c2cc(N3CCNCC3)c(F)cc2c1=O`, the Potency entry in test [1], in test [2], in test [3], in test [4], in test [5] and in [15] was “inactive” each time. The Potency entry in test [6], in test [10], in test [11], in test [7], in test [12] and in test [8] was “inactive” each time.
Consider `Nc1ccc2cc3ccccc3cc2c1`, for which the Potency result in test [9], in test [2], in [3], in [4], in [5] and in test [6] was “inactive” in each case. Moreover, the Potency entry in [10], in test [11] and in [8] was “inactive” each time. Moreover, the Potency in [14] is 27.8 µM (active) and 48.6 µM (active).
Take `Nc1cc(S(=O)(=O)O)cc2cc(S(=O)(=O)O)cc(O)c12`: the Potency entry in test [1], in [6], in [10], in [11], in [7] and in test [12] was “inactive” each time. The Potency result in test [8] and in test [13] was “inactive” throughout. The Potency entry in [4] is “inactive and 4.9 µM (active)”.
Take `CC(C)(C)NCC(O)c1cc(O)cc(O)c1` (stereo unspecified): the Potency entry in test [1], in test [2], in test [4], in [5], in test [15] and in test [6] was “inactive” each time. For the same compound, the Potency result in test [10], in test [11], in test [7], in test [12], in [8] and in [13] was “inactive” in each case. Further, the Potency in test [3] is 0.596 µM (active).
